The record followed here is publication PMC4336329 (PLoS ONE, 2015).

Screen size: about 310,000 compounds; about 14,000 (4.5%) showed an effect of 50% or more. The effect is printed as a negative number. Many of the other results were omitted from the sample, so strong results are more common in it than they were.
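Further: peak tail current of the secondary pulse compared with the same well before compound.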

In the assay the target is human ether-à-go-go-related gene (hERG) potassium channel (human, UniProt Q12809). Kind of assay: primary screen, population patch clamp on CHO cells stably expressing hERG; higher = less effect of the substance.
Sequence of human ether-à-go-go-related gene (hERG) potassium channel (Q12809 whole entry, looked up): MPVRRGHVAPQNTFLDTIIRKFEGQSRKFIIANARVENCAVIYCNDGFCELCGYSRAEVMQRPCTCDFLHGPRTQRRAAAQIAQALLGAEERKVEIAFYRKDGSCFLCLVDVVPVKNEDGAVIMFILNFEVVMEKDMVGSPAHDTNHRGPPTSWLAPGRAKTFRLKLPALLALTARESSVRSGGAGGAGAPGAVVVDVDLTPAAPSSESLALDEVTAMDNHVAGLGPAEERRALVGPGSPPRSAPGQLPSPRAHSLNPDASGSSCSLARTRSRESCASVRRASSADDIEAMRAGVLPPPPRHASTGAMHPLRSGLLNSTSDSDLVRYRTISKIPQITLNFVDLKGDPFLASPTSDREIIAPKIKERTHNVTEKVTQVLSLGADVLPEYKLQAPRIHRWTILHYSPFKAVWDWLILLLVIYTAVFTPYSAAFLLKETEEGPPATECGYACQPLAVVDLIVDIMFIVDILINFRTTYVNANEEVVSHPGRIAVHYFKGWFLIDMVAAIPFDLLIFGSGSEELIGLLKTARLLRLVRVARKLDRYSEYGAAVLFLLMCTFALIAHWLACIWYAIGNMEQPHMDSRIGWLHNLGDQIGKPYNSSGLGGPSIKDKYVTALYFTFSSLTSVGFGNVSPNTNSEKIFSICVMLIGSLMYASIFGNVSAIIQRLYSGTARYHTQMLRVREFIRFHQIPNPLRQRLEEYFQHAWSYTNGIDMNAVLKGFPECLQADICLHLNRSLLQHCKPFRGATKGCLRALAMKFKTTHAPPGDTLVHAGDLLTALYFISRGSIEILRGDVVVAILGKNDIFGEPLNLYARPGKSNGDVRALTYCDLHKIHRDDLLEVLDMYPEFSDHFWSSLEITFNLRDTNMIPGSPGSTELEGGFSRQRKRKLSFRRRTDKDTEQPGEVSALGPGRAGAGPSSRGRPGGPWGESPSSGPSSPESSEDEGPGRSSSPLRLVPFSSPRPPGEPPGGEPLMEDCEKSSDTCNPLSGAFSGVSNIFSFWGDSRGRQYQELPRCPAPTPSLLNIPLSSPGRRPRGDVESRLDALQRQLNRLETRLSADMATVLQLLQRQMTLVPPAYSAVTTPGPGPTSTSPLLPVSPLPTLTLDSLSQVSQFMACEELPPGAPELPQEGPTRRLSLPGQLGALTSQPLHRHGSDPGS
On to `CCCc1cc(=O)[nH]c(SCC(=O)N(CC)C2CCS(=O)(=O)C2)n1` (stereo not drawn), for which the “hERG current change (%, negative = inhibition) at 10uM” value was 13.2%.
The result for `O=c1c2[nH]c3ccccc3c2ncn1CCN1CCCCC1` reads -45.6%; that for `CCCN1C2CCCC1CC(NC(=O)c1cccc(OC)c1)C2` (stereo not drawn), -16.4%; that for `COc1cccc(OCC(O)CN2CCN(c3ccccc3)CC2)c1` (stereo not drawn), -45.2%.
The result for `O=C(NCC(=O)N1CCN(Cc2ccccc2)CC1)c1ccc(Br)cc1` reads -53.5%; that for `COCCn1c(SCC(=O)N(C)C2CCS(=O)(=O)C2)nc2ccccc2c1=O` (stereo not drawn), -12.1%; that for `[O-][Cl+3]([O-])([O-])[O-].c1ccc(-c2cc(-c3ccccc3)[n+](-c3ccccc3)c(-c3ccccc3)c2)cc1`, -71.3%.
Then `CCOC(=O)c1cnc2c(C)cc(Cl)cc2c1N1CCN(C)CC1.Cl`, with -19.6%; and `C=CCNc1nc(NCCN2CCOCC2)nc(N2CCOCC2)n1`, with 18.6%; and `O=C(NCc1ccc2c(c1)OCO2)c1cc(-c2ccncc2)nc2ccccc12`, with -67%.
In the case of `COc1ccc(NC(=S)N(CCCN2CCC(C)CC2)Cc2cccs2)cc1`, the “hERG current change (%, negative = inhibition) at 10uM” value is recorded as -68.2%.
Then `CC(Sc1nnc(CNc2cccc3ccccc23)n1-c1ccccc1)C(=O)N/N=C/c1ccco1` (stereo not drawn), with -10.2%; and `Br.C=CCn1c(=N)n(CC(=O)OCC)c2ccccc21`, with 5.36%; and `C/C(=N\Nc1ccccn1)c1ccc(C#N)cc1`, with -19.3%.
The result for `COc1ccc(CNC(=O)c2cc3c(=O)n4ccccc4nc3n(CC3CCCO3)c2=N)cc1` (stereo not drawn) reads -72.5%.
Turning to `CC(C)Cc1nnc(NC(=O)CCC(=O)N2CCN(c3ccc(Cl)cc3)CC2)s1`, the “hERG current change (%, negative = inhibition) at 10uM” value came out at -3.51%.
With `CS(=O)(=O)Nc1ccc(C2=NN(C(=O)C3CCCCC3)C(c3cccs3)C2)cc1` (stereo not drawn), the “hERG current change (%, negative = inhibition) at 10uM” value is -22.8%.
Turning to `O=C1N=C(N2CCOCC2)S/C1=C\c1ccc(-c2ccccc2Cl)o1`, the “hERG current change (%, negative = inhibition) at 10uM” value is reported as -15.3%.
Then `CCc1ccc(NC(=S)N2CCNC(=O)C2CC(=O)OC)cc1` (stereo not drawn), with 7.17%; and `O=C(c1ccccc1)N1CCC(O)(c2ccc3c(c2)OCO3)CC1`, with -12.4%.
Take `COc1ccccc1CN1CC(C(=O)NCCN(C)CCc2ccccc2)CCC1=O` (stereo not drawn): the “hERG current change (%, negative = inhibition) at 10uM” value is on record as -65.7%.
Then `CCC(=O)c1ccc(OCC(O)CN2CCN(c3ccc(F)cc3)CC2)cc1` (stereo not drawn), with -26.8%; and `Cc1cccc(NC(=O)CCC(=O)c2cccs2)n1`, with 12%; and `O=C(O)Cc1nc2nc3c(c(=O)n2[nH]1)CCCC3`, with 16.3%.
Consider `NC(=O)CC1Nc2cccc3cccc(c23)NC1=O` (stereo not drawn), for which the “hERG current change (%, negative = inhibition) at 10uM” value was 8.93%.
On to `Cc1ccc2[nH]c(=O)c(C(c3nnnn3C3CCCC3)N(Cc3cccnc3)Cc3ccco3)cc2c1` (stereo not drawn), for which the “hERG current change (%, negative = inhibition) at 10uM” value was -5.71%.
For `O=C(NC(=S)Nc1cccc(Cl)c1N1CCCCC1)c1cccs1`, the “hERG current change (%, negative = inhibition) at 10uM” value is listed as 22.7%.
As for `Cc1ccc(S(=O)(=O)NCC(C)n2nc(C)nc2C)cc1` (stereo not drawn), the “hERG current change (%, negative = inhibition) at 10uM” value is -0.542%.
Then `Cc1cccc(Nc2nc(-c3ccccn3)cs2)n1`, with 12.9%; and `CCCCOC(=O)c1ccc(NC(=O)C(=O)NCCN(C)C)cc1`, with -28.9%; and `O=C(COC(=O)c1cccc(Cl)c1)Nc1cc(Cl)ccc1Oc1ccccc1`, with 15.1%.
Then `Cc1cccc(N2CCc3c2nc2ccc(Br)cc2c3N)c1.Cl`, with 6.56%.
With `CCCCCc1ccc(OCCCC[n+]2cccc(C)c2)c(CCCCC)c1.[Cl-]`, the “hERG current change (%, negative = inhibition) at 10uM” value is -71.1%.
Then `COc1ccc(CN(C)CC(O)COC(c2ccc(OC)cc2)c2ccc(OC)cc2)cc1` (stereo not drawn), with -77.2%; and `COc1ccc(Nc2nc(N)nc(CSC(=S)N3CCN(c4ccccc4)CC3)n2)cc1`, with 14.1%.
Turning to `Cc1ccc2nc(-c3ccccc3)c(CN3CCN(c4ccccc4F)CC3)n2c1`, the “hERG current change (%, negative = inhibition) at 10uM” value came to 1.85%.
The result for `C=CCc1ccc(OCC(O)CN2CCCCC2)c(OC)c1` (stereo not drawn) reads -54.8%.
Take `O=C(c1ccc(-c2ccc([N+](=O)[O-])cc2)o1)N1CCN(S(=O)(=O)c2cccs2)CC1`: the “hERG current change (%, negative = inhibition) at 10uM” value is on record as -27.3%.
Then `CC(C)C[C@H](NC(=O)c1nc[nH]c1C(=O)NC1CCN(C(=O)OC(C)(C)C)CC1)C(=O)OC(C)(C)C`, with -10.8%; and `Cc1ccccc1-n1c(-c2ccco2)nc2ccccc2c1=O`, with 1.78%.
`O=C(NCc1cccs1)C1CCN(S(=O)(=O)c2cccc([N+](=O)[O-])c2)CC1`: the “hERG current change (%, negative = inhibition) at 10uM” value is -15.7%.
The result for `O=C(Oc1coc(CSc2ncccn2)cc1=O)c1ccccc1[N+](=O)[O-]` reads 14.4%; that for `COc1ccc(CCNC(=O)c2cccc(S(=O)(=O)N3CCOCC3)c2)cc1OC`, 1.15%.
Then `Cc1cccc(NC(=O)CN2C(=O)S/C(=C\c3cc(C)n(C)c3C)C2=O)c1`, with -10.7%.
`OC(CNCc1ccco1)Cn1c2ccc(Br)cc2c2cc(Br)ccc21` (stereo not drawn): the “hERG current change (%, negative = inhibition) at 10uM” value was determined as -0.0278%.
Then `O=C(O)CCCCn1c(SCc2cc(=O)n3cc(Cl)ccc3n2)nc2ccsc2c1=O`, with 2.87%; and `COc1ccc(N(C(=O)CNC(=O)c2ccco2)C(C(=O)NC2CCCCC2)c2ccco2)cc1` (stereo not drawn), with 8.58%; and `COC(=O)c1cccc(NC(=O)C23CC4CC(C2)CC(n2cncn2)(C4)C3)c1`, with -25.4%.
Turning to `CCN(CC)CCCn1c2c(c(SCC(=O)Nc3ccccc3Cl)nc1=O)CCC2`, the “hERG current change (%, negative = inhibition) at 10uM” value is given as -55.4%.
On to `O=C(Nc1cccc(OCC(=O)N2CCOCC2)c1)c1cccc([N+](=O)[O-])c1`, for which the “hERG current change (%, negative = inhibition) at 10uM” value is recorded as 25.9%.
The result for `ON1C2CCCCC2N(O)C1c1ccccc1F` (stereo not drawn) reads 16.7%.
Then `O=C(OCC(=O)N1CCc2ccccc2C1)c1ccc(OC(F)F)cc1`, with -80.2%; and `O=C1c2ccccc2C(=O)N1CCN1CCCCC1`, with -6.2%; and `COc1ccc(S(=O)(=O)Nc2ccccc2C)cc1`, with 0.614%.
In the case of `O=C(Oc1ccccc1C(=S)N1CCOCC1)c1ccccc1`, the “hERG current change (%, negative = inhibition) at 10uM” value was 7.59%.
`COc1ccc(-c2cc(N3CCCC3)n3ncnc3n2)cc1`: the “hERG current change (%, negative = inhibition) at 10uM” value is -64.5%.
Take `Cc1cc(C)c2sc(N(CCN(C)C)C(=O)c3ccc4ccccc4c3)nc2c1.Cl`: the “hERG current change (%, negative = inhibition) at 10uM” value was 7.53%.
Then `COc1cccc(C(=O)C2CCCN(C/C=C/c3ccccc3OC)C2)c1` (stereo not drawn), with -68.4%; and `Nc1nc(-c2ccco2)cs1`, with 9.88%; and `Cc1ccccc1S(=O)(=O)Cc1ccc(C(=O)NCCCN(C)Cc2ccccc2)o1`, with -56.2%.
The result for `COc1ccc2cc(-c3ccccc3)c(=O)oc2c1` reads 18%; that for `CC1(C)Cc2c(c(N3CCOCC3)nc3sc4c(NN)ncnc4c23)CS1`, -5.43%.
The result for `COc1ccccc1N(C(=O)c1ccco1)C(C(=O)NC1CCCC1)c1cccnc1` (stereo not drawn) reads -0.441%.
Consider `Cc1ccc(NC(=O)c2cccc(S(=O)(=O)N3CCCC3)c2)nc1`, for which the “hERG current change (%, negative = inhibition) at 10uM” value was determined as -7.18%.
Then `CCCCn1c(N)c(N(CCOC)C(=O)c2c(CC)noc2C)c(=O)[nH]c1=O`, with 19.9%.
The result for `Cn1c(CNC(=O)c2ccccc2F)nnc1SCC(=O)N1CCN(c2ccccc2)CC1` reads -8.2%.
Then `Cc1cc2n(c(=O)c1C#N)CCCN2c1cccc(Cl)c1`, with -65%.
Take `O=C(NN1CCOCC1)c1ccc(F)cc1`: the “hERG current change (%, negative = inhibition) at 10uM” value worked out at 1.47%.
Then `CCOc1ccc(Cn2c3ccc(OC)cc3c3nc4ccccc4nc32)cc1`, with 15.4%.
Take `CCc1noc(C)c1C(=O)Nc1cccc(S(=O)(=O)N2CCCCCC2)c1`: the “hERG current change (%, negative = inhibition) at 10uM” value is reported as -56%.
Consider `O=C(CCn1c(=O)c2ccccc2n(Cc2cc(=O)n3ccccc3n2)c1=O)NCc1ccco1`, for which the “hERG current change (%, negative = inhibition) at 10uM” value was found to be -4.21%.
On to `O=C(c1ccc(OC2CCN(Cc3ccccc3OC(F)F)CC2)cc1)N1CCCC1`, for which the “hERG current change (%, negative = inhibition) at 10uM” value was found to be -3.42%.
Then `COc1ccccc1C(=O)N(C1=NC(C)CS1)c1ccc(Cl)cc1` (stereo not drawn), with 7.94%; and `CCOc1ccccc1CN1CCN(S(=O)(=O)CC)CC1.O=C(O)C(=O)O`, with 10.7%.
Then `CS(=O)(=O)N1CCC(C(=O)Nc2ccc3c(c2)OCO3)CC1`, with -7.81%.
In the case of `COc1ccc(/C=C2\C(=O)NC(=O)N(CCC3=CCCCC3)C2=O)c(OC)c1`, the “hERG current change (%, negative = inhibition) at 10uM” value is recorded as 24.6%.
`Cc1ccc(S(=O)(=O)N(Cc2cccc(F)c2)C(=O)N2CCN(C)CC2)cc1`: the “hERG current change (%, negative = inhibition) at 10uM” value was 33.1%.
As for `CN1CCCN(CC(O)COCc2cccs2)CC1` (stereo not drawn), the “hERG current change (%, negative = inhibition) at 10uM” value was found to be -2.94%.
Then `O=S(=O)(c1ccc(Cl)cc1)N1CCC(N2CCCCCC2)CC1`, with -49.9%.
The result for `O=C(NCCCc1ccccc1)c1cc([N+](=O)[O-])ccc1Cl` reads -12.3%; that for `Clc1ncnc2scc(-c3ccc(Br)cc3)c12`, 7.97%.
Then `Cc1ccc2[nH]c(O)c(N=NC(=O)CCc3ccccc3)c2c1Br`, with 10.5%; and `CCC(C)N(C(=O)c1csnn1)C(C(=O)NC1CCCC1)c1ccc(F)cc1` (stereo not drawn), with 0.39%; and `CC1(C)CC2CC(C)(CN2C(=O)C23CCC(C)(C(=O)O2)C3(C)C)C1` (stereo not drawn), with -8.69%.
